Experimental data taken from ChEMBL document CHEMBL3988442, “University of Dundee, Small-Polar-MMV Screening Library” (2021).
For some of these results: Entries with a potency or affinity are not part of this list.

Tests used:
Parameters in all cases: scale not given: direction of the effect not stated beside the values
[1] = target: Protein translocase subunit SecA (Escherichia coli (strain K12)) (UniProt P10408); test: Assay to Identify E. coli SecA ATPase Inhibitors; assay type: functional; conditions: 30 µM
Chain of Protein translocase subunit SecA (Escherichia coli (strain K12)) (P10408 whole entry): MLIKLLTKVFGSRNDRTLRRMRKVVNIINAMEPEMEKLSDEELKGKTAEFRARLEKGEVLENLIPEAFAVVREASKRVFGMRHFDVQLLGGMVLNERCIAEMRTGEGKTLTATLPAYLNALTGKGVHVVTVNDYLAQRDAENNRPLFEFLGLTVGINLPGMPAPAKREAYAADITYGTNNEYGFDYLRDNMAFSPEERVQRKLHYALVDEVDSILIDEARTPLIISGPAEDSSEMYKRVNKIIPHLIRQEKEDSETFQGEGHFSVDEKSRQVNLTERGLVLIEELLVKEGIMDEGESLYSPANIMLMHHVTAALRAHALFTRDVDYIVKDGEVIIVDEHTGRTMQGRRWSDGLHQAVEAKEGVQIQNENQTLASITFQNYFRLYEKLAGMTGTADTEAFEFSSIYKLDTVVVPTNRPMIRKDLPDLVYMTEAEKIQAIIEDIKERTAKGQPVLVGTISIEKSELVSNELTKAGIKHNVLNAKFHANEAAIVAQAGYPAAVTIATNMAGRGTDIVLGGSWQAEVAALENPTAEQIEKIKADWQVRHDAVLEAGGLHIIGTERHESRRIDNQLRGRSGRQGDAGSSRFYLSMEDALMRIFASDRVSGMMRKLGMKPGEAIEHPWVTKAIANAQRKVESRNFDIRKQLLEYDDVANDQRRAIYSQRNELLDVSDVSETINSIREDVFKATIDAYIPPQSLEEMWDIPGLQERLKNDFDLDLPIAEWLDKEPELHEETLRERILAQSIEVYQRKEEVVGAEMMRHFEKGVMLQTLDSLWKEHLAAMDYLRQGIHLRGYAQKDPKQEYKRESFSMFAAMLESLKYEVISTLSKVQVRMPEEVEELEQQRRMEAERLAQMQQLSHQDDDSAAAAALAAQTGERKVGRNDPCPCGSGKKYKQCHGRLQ

[2] = target: T1, Ubiquitin-activating enzyme e1, putative (Leishmania donovani (strain BPK282A1)) (UniProt E9BSI1); test: Leishmania donovani Ubiquitin Activating Enzyme (LdE1); assay type: functional; conditions: 30 µM
T1 sequence (whole entry): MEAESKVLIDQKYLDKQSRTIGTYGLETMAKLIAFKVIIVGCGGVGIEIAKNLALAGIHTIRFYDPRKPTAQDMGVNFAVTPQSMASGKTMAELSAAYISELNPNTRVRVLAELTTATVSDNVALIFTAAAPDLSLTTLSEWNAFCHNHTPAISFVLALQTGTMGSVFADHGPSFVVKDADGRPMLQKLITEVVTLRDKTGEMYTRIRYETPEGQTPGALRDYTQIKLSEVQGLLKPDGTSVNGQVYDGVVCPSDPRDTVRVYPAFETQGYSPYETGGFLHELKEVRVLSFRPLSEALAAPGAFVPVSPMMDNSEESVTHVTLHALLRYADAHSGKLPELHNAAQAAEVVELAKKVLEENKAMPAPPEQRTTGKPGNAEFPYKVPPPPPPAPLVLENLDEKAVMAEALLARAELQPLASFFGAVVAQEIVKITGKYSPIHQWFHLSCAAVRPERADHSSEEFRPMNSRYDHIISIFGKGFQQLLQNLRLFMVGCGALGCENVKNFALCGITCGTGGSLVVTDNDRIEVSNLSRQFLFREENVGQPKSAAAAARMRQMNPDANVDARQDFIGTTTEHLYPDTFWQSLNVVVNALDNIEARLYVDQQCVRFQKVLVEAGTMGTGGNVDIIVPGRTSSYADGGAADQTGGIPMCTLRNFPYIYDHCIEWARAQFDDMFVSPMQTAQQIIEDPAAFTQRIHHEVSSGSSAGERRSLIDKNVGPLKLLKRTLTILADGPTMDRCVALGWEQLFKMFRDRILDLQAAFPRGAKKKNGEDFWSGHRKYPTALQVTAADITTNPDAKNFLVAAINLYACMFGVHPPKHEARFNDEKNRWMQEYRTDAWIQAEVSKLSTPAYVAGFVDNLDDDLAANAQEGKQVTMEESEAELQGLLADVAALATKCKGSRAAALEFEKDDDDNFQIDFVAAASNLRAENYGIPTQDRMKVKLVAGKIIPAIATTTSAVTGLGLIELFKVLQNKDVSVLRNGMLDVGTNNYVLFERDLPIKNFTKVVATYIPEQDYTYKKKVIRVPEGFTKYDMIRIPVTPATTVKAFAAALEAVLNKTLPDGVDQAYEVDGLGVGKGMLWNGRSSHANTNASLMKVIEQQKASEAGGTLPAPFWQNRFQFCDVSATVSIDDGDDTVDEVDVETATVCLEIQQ

[3] = target: AMP-activated protein kinase, AMPK (Homo sapiens) (UniProt P54646+O43741+P54619+Q9UGJ0+Q9Y478+Q13131+Q9UGI9); test: AMP-dependent Kinase enzyme assay. An in vitro enzyme assay that detects ADP turnover that is directly proportional to AMPK activity. This uses naive AMPK that is activated during the assay with MK-8722; assay type: functional; conditions: 30 µM
[4] = target: Sialic acid-binding Ig-like lectin 9 (Homo sapiens) (UniProt Q9Y336); test: Hs-Siglec9 ALPHAscreen SOP 20170721; conditions: 10 µM
Chain of Sialic acid-binding Ig-like lectin 9 (Homo sapiens) (Q9Y336 whole entry): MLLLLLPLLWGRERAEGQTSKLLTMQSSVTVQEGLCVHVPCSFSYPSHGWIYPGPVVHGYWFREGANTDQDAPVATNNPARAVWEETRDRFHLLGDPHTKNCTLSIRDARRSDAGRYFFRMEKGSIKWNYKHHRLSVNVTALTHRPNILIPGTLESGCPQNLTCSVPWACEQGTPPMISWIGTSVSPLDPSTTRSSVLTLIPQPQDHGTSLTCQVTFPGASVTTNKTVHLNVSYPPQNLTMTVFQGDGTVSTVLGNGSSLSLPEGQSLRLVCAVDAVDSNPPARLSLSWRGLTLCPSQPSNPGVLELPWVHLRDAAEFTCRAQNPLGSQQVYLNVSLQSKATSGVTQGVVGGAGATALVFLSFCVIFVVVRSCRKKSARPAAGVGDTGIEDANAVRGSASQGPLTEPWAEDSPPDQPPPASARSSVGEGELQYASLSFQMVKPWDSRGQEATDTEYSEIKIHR

[5] = system: Trypanosoma cruzi; test: Trypanosoma cruzi phosphomannomutase and mannose-1-phosphate guanylyltransferase assay; assay type: functional; conditions: 10 µM
[6] = target: T2, Arginase-2, mitochondrial (Homo sapiens) (UniProt P78540); test: in vitro enzyme assay to detect the production of urea directly proportional to the activity of Arginase II; assay type: functional; conditions: 33.3 µM; also: in the data most compounds retested in dose-response had high values
T2 sequence (whole entry): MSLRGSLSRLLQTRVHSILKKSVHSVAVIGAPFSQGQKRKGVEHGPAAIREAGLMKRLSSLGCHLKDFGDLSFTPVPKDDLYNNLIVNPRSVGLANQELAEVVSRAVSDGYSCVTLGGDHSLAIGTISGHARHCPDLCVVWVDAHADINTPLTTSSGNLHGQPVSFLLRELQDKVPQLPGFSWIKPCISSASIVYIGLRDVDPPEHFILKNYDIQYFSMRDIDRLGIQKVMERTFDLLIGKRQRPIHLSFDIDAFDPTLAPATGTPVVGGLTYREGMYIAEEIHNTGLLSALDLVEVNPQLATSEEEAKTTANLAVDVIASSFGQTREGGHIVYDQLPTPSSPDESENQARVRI

[7] = target: T3, Proteasome subunit beta (Trypanosoma cruzi) (UniProt O96673); test: Trypanosoma cruzi proteasome chymotrypsin-like activity (TcProtChymo) assay.; also: in the data most compounds retested in dose-response had high values; assay type: functional; conditions: 9.37 µM
T3 sequence (whole entry): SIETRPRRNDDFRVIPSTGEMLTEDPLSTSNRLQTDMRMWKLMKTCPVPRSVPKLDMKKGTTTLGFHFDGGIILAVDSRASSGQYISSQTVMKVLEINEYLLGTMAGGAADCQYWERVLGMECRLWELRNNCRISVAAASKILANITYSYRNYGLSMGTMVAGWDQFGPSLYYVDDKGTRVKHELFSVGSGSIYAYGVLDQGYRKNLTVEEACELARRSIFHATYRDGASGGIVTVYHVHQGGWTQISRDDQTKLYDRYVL

[8] = species: Homo sapiens; test: To identify inhibition of the IFN signalling (Jak-Stat) pathway via expression of an eGFP reporter gene under the control of an IFN-stimulated response element (ISRE) containing MxA promoter.; assay type: functional; conditions: 30 µM
[9] = target: T4, Tyrosyl-tRNA synthetase, putative (Trypanosoma cruzi (strain CL Brener)) (UniProt Q4DSP6); test: Trypanosoma cruzi tyrosyl tRNA synthetase (TcYRS) _High Tyrosine SOP; assay type: functional; conditions: 30 µM; also: in the data most compounds retested in dose-response had high values
T4 sequence (whole entry): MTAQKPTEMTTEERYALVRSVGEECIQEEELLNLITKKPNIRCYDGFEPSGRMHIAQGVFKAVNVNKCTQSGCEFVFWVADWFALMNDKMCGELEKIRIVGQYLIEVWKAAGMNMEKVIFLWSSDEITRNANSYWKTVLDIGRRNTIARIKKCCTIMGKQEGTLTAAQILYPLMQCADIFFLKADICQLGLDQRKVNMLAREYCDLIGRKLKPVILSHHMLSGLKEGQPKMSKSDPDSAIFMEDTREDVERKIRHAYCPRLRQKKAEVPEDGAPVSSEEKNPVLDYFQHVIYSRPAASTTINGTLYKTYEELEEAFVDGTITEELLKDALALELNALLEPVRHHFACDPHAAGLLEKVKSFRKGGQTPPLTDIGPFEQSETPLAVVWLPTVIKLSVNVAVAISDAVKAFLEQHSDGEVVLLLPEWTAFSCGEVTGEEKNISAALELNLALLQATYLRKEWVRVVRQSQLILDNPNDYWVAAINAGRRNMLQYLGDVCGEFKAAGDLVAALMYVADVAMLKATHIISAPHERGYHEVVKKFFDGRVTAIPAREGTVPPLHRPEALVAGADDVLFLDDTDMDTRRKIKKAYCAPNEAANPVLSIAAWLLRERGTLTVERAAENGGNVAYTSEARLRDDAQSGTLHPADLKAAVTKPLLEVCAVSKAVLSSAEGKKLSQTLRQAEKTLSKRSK

[10] = target: T4, Tyrosyl-tRNA synthetase, putative (Trypanosoma cruzi (strain CL Brener)); test: Trypanosoma cruzi tyrosyl tRNA synthetase (TcYRS) SOP; assay type: functional; conditions: 30 µM
[11] = target: Chromo domain-containing protein 1 (Saccharomyces cerevisiae (strain ATCC 204508 / S288c) (Baker's yeast)) (UniProt P32657); test: ScCHD-1 Enzyme Inhibition Assay; assay type: functional; conditions: 30 µM; also: in the data most compounds retested in dose-response had high values
Chain of Chromo domain-containing protein 1 (Saccharomyces cerevisiae (strain ATCC 204508 / S288c) (Baker's yeast)) (P32657 whole entry, the tested form may be a part): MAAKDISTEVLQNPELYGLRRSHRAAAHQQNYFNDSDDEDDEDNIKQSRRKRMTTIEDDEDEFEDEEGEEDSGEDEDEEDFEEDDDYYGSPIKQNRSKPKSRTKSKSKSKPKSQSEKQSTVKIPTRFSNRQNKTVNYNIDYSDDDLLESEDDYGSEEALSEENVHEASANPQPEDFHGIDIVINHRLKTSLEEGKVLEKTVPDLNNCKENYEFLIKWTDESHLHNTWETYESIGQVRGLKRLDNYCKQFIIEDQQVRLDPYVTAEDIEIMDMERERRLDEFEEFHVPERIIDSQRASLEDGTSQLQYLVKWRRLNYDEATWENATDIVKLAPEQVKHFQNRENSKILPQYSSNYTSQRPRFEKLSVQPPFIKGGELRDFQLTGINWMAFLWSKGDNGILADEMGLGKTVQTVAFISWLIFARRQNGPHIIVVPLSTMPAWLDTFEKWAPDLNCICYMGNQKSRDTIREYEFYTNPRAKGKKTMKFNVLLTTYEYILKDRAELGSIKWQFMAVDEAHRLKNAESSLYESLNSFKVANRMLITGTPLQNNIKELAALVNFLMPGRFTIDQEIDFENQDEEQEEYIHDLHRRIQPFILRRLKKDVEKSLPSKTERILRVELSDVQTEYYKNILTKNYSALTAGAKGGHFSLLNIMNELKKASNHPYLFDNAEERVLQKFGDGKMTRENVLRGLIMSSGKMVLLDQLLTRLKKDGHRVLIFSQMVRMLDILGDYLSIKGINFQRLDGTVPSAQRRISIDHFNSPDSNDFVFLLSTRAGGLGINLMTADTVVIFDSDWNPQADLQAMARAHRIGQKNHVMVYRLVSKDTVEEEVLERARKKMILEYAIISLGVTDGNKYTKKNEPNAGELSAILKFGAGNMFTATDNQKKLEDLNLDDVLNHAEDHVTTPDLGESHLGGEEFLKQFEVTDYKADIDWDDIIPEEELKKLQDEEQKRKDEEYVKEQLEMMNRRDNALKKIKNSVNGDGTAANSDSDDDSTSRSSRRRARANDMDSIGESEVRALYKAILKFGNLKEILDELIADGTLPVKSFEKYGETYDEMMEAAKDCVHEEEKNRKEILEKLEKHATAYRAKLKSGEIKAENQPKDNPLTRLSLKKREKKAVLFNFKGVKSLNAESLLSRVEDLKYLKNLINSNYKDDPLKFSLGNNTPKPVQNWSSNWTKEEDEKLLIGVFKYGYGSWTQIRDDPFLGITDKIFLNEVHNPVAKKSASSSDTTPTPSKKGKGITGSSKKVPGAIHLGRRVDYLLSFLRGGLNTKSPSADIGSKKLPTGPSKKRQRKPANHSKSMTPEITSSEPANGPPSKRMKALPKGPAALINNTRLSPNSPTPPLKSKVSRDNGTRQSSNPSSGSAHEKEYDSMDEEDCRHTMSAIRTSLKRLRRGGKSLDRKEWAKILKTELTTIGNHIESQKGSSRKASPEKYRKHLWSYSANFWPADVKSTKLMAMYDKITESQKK

Row | SMILES | Percent Effect [1] [%] | Percent Effect [2] [%] | Percent Effect [3] [%] | Percent Effect [4] [%] | Percent Effect [5] [%] | Percent Effect [6] [%] | Percent Effect [7] [%] | Percent Effect [8] [%] | Percent Effect [9] [%] | Percent Effect [10] [%] | Percent Effect [11] [%]
1 | O=C1[C@H]2CN(c3ncccn3)C[C@H]2CN1Cc1ccncc1 | -4.5 | -2.7 | 1.46 | -4.76 | -2.34 | -0.417 | 3.97 | -1.92 | 3.96 | -3.66 | -3.35
2 | CCN(CC1CCCO1)C(=O)Nc1cc(C(=O)OC)ccc1F (stereo unspecified) | -2.67 | 7.59 | 1.58 | 13.4 | -1.98 | 1.9 | 2.21 | 0.11 | 3.45 | 8.86 | -8.28
3 | O=C1CCSCC(C(=O)N2CCN(C3CCCCC3)CC2)N1 (stereo unspecified) | -2.82 | 0 | -2.68 | -4.3 | 0.979 | 3.64 | 2.48 | -1.47 | 5.38 | 12.5 | -0.805
4 | CN1CCOC(CNCCc2ccccn2)C1 (stereo unspecified) | -2.22 | 20.2 | -8.39 | -6.71 | -3.31 | 5.7 | 5.32 | 16.5 | 8.37 | 16.5 | -2.67
5 | NC(=O)C1CCCN(Cc2c(-c3ccco3)[nH]c3ncccc23)C1 (stereo unspecified) | -1.81 | 12.2 | -2.48 | 1.48 | -3.16 | 1.16 | 9.83 | 23.8 | 7.53 | 14.3 | -8.85
6 | CCCn1c(C)cc(C(=O)CN2C(=O)c3ccccc3CS2(=O)=O)c1C | 2.47 | -18.9 | -2.92 | 7.94 | 0 | 1.91 | 14.7 | 21.2 | -10.1 | 0 | 8.3
7 | Cc1nc(C)n(CC2CCCN(CC(=O)Nc3nncs3)C2)n1 (stereo unspecified) | -2.17 | -2.63 | 3.08 | 5.75 | -2.26 | -1.15 | 4.84 | -3.5 | 1.47 | 0 | -0.768
8 | CCc1nccn1C1CCCN(C(=O)c2cnn3ccc(C)nc23)C1 (stereo unspecified) | -3.42 | -2.7 | -5.57 | 1.51 | -0.283 | -2 | 4.5 | 4.32 | 5.42 | -6.17 | -7.37
9 | CN(Cc1cccc(F)c1)C(=O)CN1CCCCC1Cn1cncn1 (stereo unspecified) | -1.08 | -2.6 | -0.897 | 5.97 | 1.08 | -4.14 | 9.32 | -1.75 | 4.3 | -1.24 | -0.771
10 | O=C(Cc1ccccn1)N1CCc2nc(-c3cnccn3)nc(O)c2C1 | -2.77 | 12.2 | 8.84 | -3.28 | 0.593 | 3.48 | 12.6 | 9.22 | 4.3 | 9.09 | -9.74
11 | CC(C)c1noc(CN(Cc2cccs2)C2CC2)n1 | -4.69 | -5.2 | 7.3 | 44.2 | -5.61 | 4.14 | 5.16 | 18.1 | -4.3 | -8.64 | 2.56
